PubChem BioAssay (NCI)
Compounds without any hit were thinned out: in the full panel of roughly 79,000, 15% have a hit. Active and inactive are the calls of the source. Rule as the data show it: active = growth inhibition above about 70%; inactive = the rest.

Experiments:
[1] = NCI Yeast Anticancer Drug Screen. Data for the rad52 strain (AID 147);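 also: 0% = growth of vehicle-treated control cultures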; conditions: S. cerevisiae rad52 mutant growth inhibition, hits give high values
In short: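 The repair-mutant yeast strain was incubated with compounds, then growth was read and inhibition derived relative to vehicle.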

[2] = NCI Yeast Anticancer Drug Screen. Data for the wt1 strain (AID 149);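 also: 0% = growth of vehicle-treated wt1 cultures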; conditions: S. cerevisiae wt1 strain (SPY 50644) growth inhibition, hits give high values
In short: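 wt1 strain grown with compound or vehicle; inhibition taken from the growth difference.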

[3] = NCI Yeast Anticancer Drug Screen. Data for the rad50EPP+ strain (AID 151);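 also: 0% = growth of vehicle-treated control cultures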; conditions: S. cerevisiae rad50 mutant strain, hits give high values
In short: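 Vehicle-normalised growth inhibition; rad50EPP+ yeast strain, altered in DNA damage repair, compound-treated.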

[4] = NCI Yeast Anticancer Drug Screen. Data for the mgt1 strain (AID 153); conditions: S. cerevisiae mgt1 mutant growth inhibition, hits give high values
In short: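 Vehicle-normalized growth inhibition is determined in mgt1 yeast, a strain selected for a defined alteration in DNA repair or cell cycle control.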

[5] = NCI Yeast Anticancer Drug Screen. Data for the rad50 strain (AID 155);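 also: 0% = growth of vehicle-only cultures of the same strain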; conditions: S. cerevisiae rad50 strain growth inhibition, hits give high values
In short: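 DNA repair mutant yeast, compound exposure, growth read-out; inhibition is taken relative to vehicle.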

[6] = NCI Yeast Anticancer Drug Screen. Data for the mec2-1 strain (AID 157); conditions: S. cerevisiae mec2-1 strain, hits give high values
In short: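 Mutant yeast (mec2-1) grown with compound; growth inhibition relative to vehicle control reported.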

[7] = NCI Yeast Anticancer Drug Screen. Data for the rad14 strain (AID 159);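 also: 0% = growth of vehicle-treated control cultures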; conditions: S. cerevisiae rad14 strain growth inhibition, hits give high values
In short: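 DNA repair-defective yeast, compound-exposed; % growth inhibition derived by comparison with vehicle-treated controls.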

[8] = NCI Yeast Anticancer Drug Screen. Data for the sgs1 mgt1 strain (AID 161);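 also: 0% = growth of cultures given vehicle only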; conditions: S. cerevisiae sgs1 mgt1 strain, hits give high values
In short: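 This yeast growth screen uses a strain with defined DNA-repair lesions; compound-treated growth is compared with vehicle-treated growth.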

[9] = NCI Yeast Anticancer Drug Screen. Data for the CLN2oe strain (AID 163);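 also: 0% = growth of vehicle-only control cultures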; conditions: S. cerevisiae CLN2oe strain, hits give high values
In short: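 Compounds are applied to yeast harbouring a defined cell-cycle control change; reduced growth compared with vehicle-treated controls gives the value.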

[10] = NCI Yeast Anticancer Drug Screen. Data for the cln2 rad14 strain (AID 165);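 also: 0% = growth equal to vehicle treated cultures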; conditions: S. cerevisiae cln2 rad14 strain, hits give high values
In short: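 Readout is yeast growth inhibition versus vehicle-treated controls, using a strain with cln2 and rad14 alterations exposed to compound.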

[11] = NCI Yeast Anticancer Drug Screen. Data for the bub3 strain (AID 167); conditions: S. cerevisiae bub3 mutant strain, hits give high values
In short: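 In this screen, a yeast mutant lacking normal mitotic checkpoint function is challenged with compound. Relative growth versus vehicle gives the inhibition value.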

[12] = NCI Yeast Anticancer Drug Screen. Data for the wt2 strain (AID 169);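 also: 0% = growth of vehicle-treated yeast cultures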; conditions: S. cerevisiae wt2 strain growth inhibition, hits give high values
In short: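 Against vehicle-treated controls, the growth of yeast exposed to each compound was compared, and the inhibition was recorded.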

[13] = NCI Yeast Anticancer Drug Screen. Data for the mlh1 strain (AID 171);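 also: 0% = growth of vehicle-treated control cultures of the same strain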; conditions: S. cerevisiae mlh1 strain growth inhibition, hits give high values
In short: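 Measured: yeast growth. Reference: vehicle-treated controls. Organism: strain with a defined alteration affecting DNA damage repair or cell cycle control, treated with compound.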

[14] = NCI Yeast Anticancer Drug Screen. Data for the sgs1 strain (AID 173);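 also: 0% = growth of vehicle-only control cultures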; conditions: S. cerevisiae sgs1 mutant, hits give high values
In short: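 Each compound was added to cultures of the altered yeast strain. Growth was recorded, and inhibition was derived by comparison with vehicle controls.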

[15] = NCI Yeast Anticancer Drug Screen. Data for the mlh1 rad18 strain (AID 175); conditions: S. cerevisiae mlh1 rad18 strain growth inhibition, hits give high values
In short: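 Genetically defined yeast (DNA repair-deficient) exposed to compounds; growth inhibition determined relative to vehicle.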

[16] = NCI Yeast Anticancer Drug Screen. Data for the rad18 strain (AID 177); conditions: S. cerevisiae rad18 mutant growth inhibition, hits give high values
In short: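 Vehicle-treated cultures served as the baseline for scoring compound-induced growth inhibition in DNA-repair-mutant yeast.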

[17] = at 5.0 µM (retest, dose inferred, filed as 0.5)
[18] = at 50.0 µM (retest, dose inferred, filed as 5.0)

Measured: growth inhibition

CC(=O)OCC(C)Cc1cc2c(cc1Br)OCO2 (stereo unspecified)
active: [8]; [18] 72% | [8]; at 50.0 µM 91.3% | [12]; at 100.0 µM 89% | [14]; at 100.0 µM 78% | [15]; [18] 70% | [15]; at 50.0 µM 78.8%
inactive: [1]; at 1.2 µM -6% | [1]; at 3.7 µM -11% | [1]; at 11.0 µM -8% | [1]; at 33.0 µM -3% | [1]; at 100.0 µM 19% | [2]; at 1.2 µM 1% | [2]; at 3.7 µM -5% | [2]; at 11.0 µM 6% | [2]; at 33.0 µM -2% | [2]; at 100.0 µM -13% | [3]; at 1.2 µM -9% | [3]; at 3.7 µM -6% | [3]; at 11.0 µM 16% | [3]; at 33.0 µM 18% | [3]; at 100.0 µM 33% | [4]; at 1.2 µM -3% | [4]; at 3.7 µM -9% | [4]; at 11.0 µM -8% | [4]; at 33.0 µM -9% | [4]; at 100.0 µM 16% | [5]; at 1.2 µM -16% | [5]; at 3.7 µM -19% | [5]; [17] 2% | [5]; at 11.0 µM -23% | [5]; at 33.0 µM -13% | [5]; [18] 19% | [5]; at 50.0 µM 31.6% | [5]; at 100.0 µM 38% | [6]; at 1.2 µM -3% | [6]; at 3.7 µM -4% | [6]; [17] 0% | [6]; at 11.0 µM -6% | [6]; at 33.0 µM -11% | [6]; [18] 37% | [6]; at 50.0 µM 3.8% | [6]; at 100.0 µM -10% | [7]; at 1.2 µM 4% | [7]; at 3.7 µM -3% | [7]; at 11.0 µM 9% | [7]; at 33.0 µM 12% | [7]; at 100.0 µM 56% | [8]; [17] 1% | [9]; at 1.2 µM -7% | [9]; at 3.7 µM -9% | [9]; at 11.0 µM -16% | [9]; at 33.0 µM -16% | [9]; at 100.0 µM -15% | [10]; [17] -1% | [10]; [18] 12% | [10]; at 50.0 µM 4.65% | [11]; at 1.2 µM -2% | [11]; at 3.7 µM 3% | [11]; [17] 7% | [11]; at 11.0 µM 2% | [11]; at 33.0 µM 2% | [11]; [18] 43% | [11]; at 50.0 µM 19.8% | [11]; at 100.0 µM 21% | [12]; at 1.2 µM -1% | [12]; at 3.7 µM 0% | [12]; at 11.0 µM 7% | [12]; at 33.0 µM 20% | [13]; at 1.2 µM -21% | [13]; at 3.7 µM -8% | [13]; at 11.0 µM -10% | [13]; at 33.0 µM -11% | [13]; at 100.0 µM 62% | [14]; at 1.2 µM -66% | [14]; at 3.7 µM -14% | [14]; at 11.0 µM 3% | [14]; at 33.0 µM 15% | [15]; [17] 1% | [16]; at 1.2 µM -9% | [16]; at 3.7 µM -8% | [16]; at 11.0 µM -10% | [16]; at 33.0 µM -10% | [16]; at 100.0 µM 13%

COc1ccc(C(=O)c2ccccc2C(=O)c2ccccc2OC)cc1
inactive: [1]; at 1.2 µM -1% | [1]; at 3.7 µM -2% | [1]; at 11.0 µM 1% | [1]; at 33.0 µM 6% | [1]; at 100.0 µM 14% | [2]; at 1.2 µM -2% | [2]; at 3.7 µM 1% | [2]; at 11.0 µM -6% | [2]; at 33.0 µM -7% | [2]; at 100.0 µM -4% | [3]; at 1.2 µM 5% | [3]; at 3.7 µM 9% | [3]; at 11.0 µM 11% | [3]; at 33.0 µM 15% | [3]; at 100.0 µM 13% | [4]; at 1.2 µM -1% | [4]; at 3.7 µM -1% | [4]; at 11.0 µM -2% | [4]; at 33.0 µM -1% | [4]; at 100.0 µM 7% | [5]; at 1.2 µM -1% | [5]; at 3.7 µM 1% | [5]; [17] 7% | [5]; at 11.0 µM -1% | [5]; at 33.0 µM 4% | [5]; [18] 46% | [5]; at 50.0 µM 12.8% | [5]; at 100.0 µM 10% | [6]; at 1.2 µM -2% | [6]; at 3.7 µM 1% | [6]; [17] -10% | [6]; at 11.0 µM 1% | [6]; at 33.0 µM 7% | [6]; [18] 16% | [6]; at 50.0 µM 10.1% | [6]; at 100.0 µM 11% | [7]; at 1.2 µM -3% | [7]; at 3.7 µM -5% | [7]; at 11.0 µM -5% | [7]; at 33.0 µM -1% | [7]; at 100.0 µM 8% | [8]; [17] 17% | [8]; [18] 55% | [8]; at 50.0 µM 15.4% | [9]; at 1.2 µM 2% | [9]; at 3.7 µM -15% | [9]; at 11.0 µM 0% | [9]; at 33.0 µM 7% | [9]; at 100.0 µM 24% | [10]; [17] 9% | [10]; [18] 35% | [10]; at 50.0 µM 13.7% | [11]; at 1.2 µM -1% | [11]; at 3.7 µM 3% | [11]; [17] 16% | [11]; at 11.0 µM 7% | [11]; at 33.0 µM 27% | [11]; at 50.0 µM 39.5% | [11]; at 100.0 µM 43% | [12]; at 1.2 µM -1% | [12]; at 3.7 µM -2% | [12]; at 11.0 µM -5% | [12]; at 33.0 µM -2% | [12]; at 100.0 µM 1% | [13]; at 1.2 µM 1% | [13]; at 3.7 µM -2% | [13]; at 11.0 µM -1% | [13]; at 33.0 µM 4% | [13]; at 100.0 µM 15% | [14]; at 1.2 µM -1% | [14]; at 3.7 µM -2% | [14]; at 11.0 µM 0% | [14]; at 33.0 µM 9% | [14]; at 100.0 µM 15% | [15]; [17] 30% | [15]; [18] 68% | [15]; at 50.0 µM 20.7% | [16]; at 1.2 µM -1% | [16]; at 3.7 µM -5% | [16]; at 11.0 µM -4% | [16]; at 33.0 µM 3% | [16]; at 100.0 µM 12%
active: [11]; [18] 79%
